A selection: hits, their analogues and other compounds. The true share with any hit is near 9.3%.
Sm TGR inh = blocks Schistosoma mansoni thioredoxin glutathione reductase | Q962Y6 | AID 485364 | purified TGR, DTNB reduction, TNB absorbance 405 nm | actives 3% (n = 360,000) | Potency, µM (titrated, usually from 114 µM), for inactives: at the highest dose activity change, negative = inhibition, hits mostly inhibitors; further: potency means the concentration at half of the fitted maximal effect; nearly all actives have a fitted effect of over 60% in size
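First, TGR (20 nM dispensed) and NADPH were mixed with compound. Second, a 15 min room-temperature incubation followed. Third, further NADPH and then DTNB were added to start the reaction. Finally, TNB absorbance was monitored kinetically.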
FMDV antiviral = antivirals against foot and mouth disease virus | FMDV antiviral cell-based qHTS | Potency, µM (titrated, usually from 57.9 µM), for the others: at the highest dose activity change, negative = inhibition, actives largely listed as inhibitors | actives 1.2% (n = 410,000) | AID 1159524; calls by dose curve; tested in HEK293T cells; further: read-out not given here; potency means the concentration at half of the fitted maximal effect; nearly all actives have a fitted effect of over 45% in size
HCV inhibitor = HCV inhibition; Huh7.5.1 HCVcc-Cre infection, luciferase reporter, 44 h; Potency, µM (top dose mostly 41.8 µM), without a hit: at the highest dose activity change, negative = inhibition, actives largely listed as inhibitors; actives 3.4% (n = 340,000); AID 651820; further: potency means the concentration at half of the fitted maximal effect
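Cells (1,000/well) were plated 4 h before compound, then infected with HCVcc-Cre virus (~0.5 moi). After 44 h further culture, infection was read as luciferase luminescence following a 15 min substrate incubation at room temperature.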
VACV mCherry inh = inhibitors of vaccinia virus infection (mCherry reporter signal) | Vaccinia virus mCherry reporter infection, fluorescence | Potency, µM (series often up to 36.5 µM), inactives show at the top dose activity change, negative = inhibition, usual class: inhibitors | actives 0.63% (n = 310,000); calls by dose curve; tested in A549 cells; further: potency means the concentration at half of the fitted maximal effect; nearly all actives have a fitted effect of over 35% in size
Vaccinia Venus = inhibitors of vaccinia virus (Venus reporter). Vaccinia virus Venus reporter expression, fluorescence. Potency, µM (highest dose often 36.5 µM), inactives show at the top dose activity change, negative = inhibition, most hits filed as inhibitors. actives 0.46% (n = 330,000). AID 720580; calls by dose curve; tested in A549 cells; further: potency means the concentration at half of the fitted maximal effect; nearly all actives have a fitted effect of over 30% in size
HCMV inh = blocks human cytomegalovirus replication; activity change, negative = inhibition, % at 57.5 µM; AID 1259415; actives 4.5% (n = 410,000); HFF cells, HCMV-luciferase reporter, 72 h; hits give low values; in the data active means activity change below about -60%; inconclusive means no clear call, values can overlap the other calls; inactive means above about -39%
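Two-dose cell screen: HFF monolayers treated with compounds and infected with luciferase-expressing HCMV at 1 PFU/cell, 72 h at 37C, then lysed for luciferase measurement.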
Numbers without * were called inactive; i = inactive; ? = inconclusive; · = no result given. Unless noted, the call rests on the fitted dose curve; in most records, active means well fitted curve in the direction sought with a large enough effect; inconclusive means small, poorly fitted or top-dose-only effect, or another doubt; inactive means no such curve, though single readings can be large; an effect the other way counts as inactive or inconclusive. On the % scale 0 is the no-effect control and ±100 the full control effect.

SMILES	Sm TGR inh	FMDV antiviral	HCV inhibitor	VACV mCherry inh	Vaccinia Venus	HCMV inh
CCN(CC)CC(C)(C)C(=O)/C=C/c1ccc(/C=C/C(=O)C(C)(C)CN(CC)CC)cc1	·	3.5µM*	2.2µM*	?	11µM*	1
Cc1ccc(S(=O)(=O)N(C)C[C@@H]2Oc3ccc(NS(C)(=O)=O)cc3CC(=O)N([C@H](C)CO)C[C@@H]2C)cc1	·	-17%	2.8µM*	-2%	-9%	-20
O=C(CN1CCN(S(=O)(=O)c2ccc(F)c(Cl)c2)CC1)N1CCc2ccccc2C1	·	-24%	?	-15%	-25%	-25
Cc1ccc(C2CC(=O)C=C(NCC(C)C)C2)cc1 (stereo not drawn)	4%	-16%	-7%	-3%	-5%	-81*
CC(=O)Nc1ccc(C(=O)N/N=C/c2ccccc2OCc2ccccc2)cc1	9%	-1%	-23%	-20%	-8%	-36
COc1ccc(C2/C(=C(/O)c3ccc(F)cc3)C(=O)C(=O)N2CCCN(C)C)cc1 (stereo not drawn)	·	-7%	-16%	-3%	-3%	-83*
O=C(Nc1ccc(NC(=O)C2CC2)cc1)c1cccs1	-24%	16%	4%	-13%	-4%	-77*
COc1ccccc1C(=O)Nc1c(C(=O)c2ccccc2)oc2ccccc12	0%	-6%	·	-7%	4%	-16
O=C(O)Cc1sc(N/N=C\c2ccncc2)nc1-c1ccccc1	0.25µM*	-1%	-26%	?	99%	62
CC1CCN(C(=S)NC2CCCCC2)CC1	2%	28%	16%	·	·	3
CC1(C)CC(=O)C(C(C2=C(O)CC(C)(C)CC2=O)c2ccc(Br)s2)C(=O)C1 (stereo not drawn)	10µM*	5.6µM*	4%	-8%	-11%	-7
COc1ccc(-c2csc(NC(=O)Cc3cc(OC)c(OC)c(OC)c3)n2)cc1OC	1%	14µM*	?	-23%	-25%	?
CC(=O)c1ccc(N2CCN(C(=S)Nc3ccc(Oc4ccccc4)cc3)CC2)cc1	-3%	0%	4.5µM*	?	-24%	-63*
COc1ccc(CCn2c(C)cc(C(=O)CSc3nc(N)cc(=O)[nH]3)c2C)cc1	0%	18µM*	11µM*	-12%	?	-95*
COc1ccc(OC)c(-c2cc(C(=O)Nc3c(C)nn(Cc4ccc(C)cc4)c3C)no2)c1	2%	?	·	-31%	-30%	-15
CCC(C)n1cnc2c(c1=O)c1nc3ccccc3nc1n2Cc1ccccc1OC (stereo not drawn)	3%	-21%	2%	·	-5%	-12
Cc1nonc1OCCN1CCN(c2ccc([N+](=O)[O-])cc2)CC1	-1%	?	?	i	-3%	-16
CC(C)c1ccc(N2CCN(C(=O)c3ccccc3NC(=O)/C=C\C(=O)O)CC2)cc1	40µM*	-22%	-6%	·	9%	55
NNC(=O)C1CC1c1ccccc1 (stereo not drawn)	4%	-19%	38%	i	-8%	-21
CS(=O)(=O)N1N=C(c2ccco2)CC1c1ccc(Cl)cc1Cl (stereo not drawn)	28µM*	-6%	-5%	·	·	37
COc1ccc(-n2ccnc2CN2CCN(C3CCCC3)C(CCO)C2)cc1 (stereo not drawn)	25µM*	-1%	14%	·	·	-22
CCS(=O)(=O)NCCCCc1ccccc1	0%	2%	23%	-11%	-5%	12
O=C(Nc1ccc(Cl)c(Cl)c1)OCc1cccnc1	-13%	-19%	22µM*	·	·	-12
O=C(O)C1CCCCC1C(=O)Nc1ccc(F)cc1F (stereo not drawn)	7%	0%	8%	·	·	74
COc1cc(OC)cc(C(=O)Nc2ccc(C(=O)Nc3ccccc3OC)cc2)c1	·	-17%	11µM*	-19%	?	-5
COc1ccccc1N1CCN(C2CCCN(S(=O)(=O)c3cccc(Cl)c3)C2)CC1 (stereo not drawn)	2%	?	·	-7%	-19%	54
CSc1cccc(NC(=O)/C=C/c2ccco2)c1	1.1µM*	72%	-14%	-5%	5%	-11

Bioassay records deposited in PubChem BioAssay by National Center for Advancing Translational Sciences (NCATS).
